# Several values for one entry are separate records, joined by “and”; a condition that tells them apart may be missing. Equal entries are not always repeated. This is part of a sample that, as a whole, favours compounds with a hit. Of some 83,000 tested, about 20% had one in any assay.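 Treatment: one concentration, 48 hours, 96-well format. Scoring: percent growth, with anything below 10 considered active.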 Activity calls are given as the source filed them.
# Tested on: MDA-MB-435 melanoma
# Assay: NCI-60 one-dose screen, 48 h (100 = growth as untreated, 0 = no growth, -100 = all killed)
# Settings: 10 µM unless noted
row,SMILES,growth
1,NC(=O)c1ccc(-c2ccc3ncnc(N4CCc5cc(F)c(Cl)cc54)c3c2)cn1,95.9% (inactive)
2,COc1cc2cc(C(=O)N3C[C@@H](CCl)c4c3cc(OC(=O)N(CCC(=O)N3CCN(C)CC3)[C@H]3CCSSC3)c3ccccc43)[nH]c2c(OC)c1OC,-48.5% (active)
3,COc1ccc2[nH]c(=O)c(CSc3ccccc3Nc3nccc(-c4ccc5c(c4)OCO5)n3)cc2c1,74.5% (inactive)

# Tested on: SW-620 colon
# Assay: as above
# Settings: 10 µM unless noted
row,SMILES,growth
1,N#Cc1cc(-c2ccc3ncnc(N4CCc5cc(F)c(Cl)cc54)c3c2)cnc1N,25.2% (inactive)
2,Cn1cc(Nc2ncnc(-c3ccc(N4CCCC4)c(C#N)c3)n2)cn1,57.6% (inactive)
3,CN(C)CCCc1ccc(Nc2cnn(C)c(=O)c2Cl)cc1,109% (inactive)
4,O=Cc1cncc(-c2ccc3ncnc(N4CCc5cc(F)c(Cl)cc54)c3c2)c1,23.4% (inactive)
5,N#CC1=C(c2cccs2)Nc2c(c(-c3ccccc3)nn2-c2ccccc2)C12C(=O)Nc1ccccc12 (centres undefined),8.74% (active)
6,O=C(CSc1nc2sc3c(c2c(=O)n1-c1ccc(Cl)cc1)CCCC3)NNC(=O)c1ccc(F)cc1,91% (inactive)
7,COc1ccc(-c2cc(-c3cc(OC)c(OC)c(OC)c3)[nH]c(=O)c2C#N)cc1,93.4% (inactive)
8,CC(=O)Nc1cccc(-n2c(COc3ccc(Br)cc3)nc3ccccc32)c1,97.9% (inactive) and 103% (inactive)
9,Cc1cc(Cl)ccc1NC(=O)Nc1ccc(-c2ccc3c(c2)NC(=O)/C3=C\c2ccc[nH]2)cc1,89.3% (inactive)
10,Nc1cc(-c2c[nH]c3ccc(Br)cc23)nc2cc(-c3c[nH]c4ccccc34)nn12,-83.2% (active)
11,CCc1ccc(SC2c3cc(OC)ccc3Oc3nc(N)c(C#N)c(N)c32)cc1 (centres undefined),-42.9% (active)
12,COc1ccc(C(=O)NNC(=O)CSc2nc3sc4c(c3c(=O)n2-c2ccc(Cl)cc2)CCCC4)cc1,88% (inactive)
13,CNc1nc2ccccc2n2c(-c3ccc(O)c(O)c3)cnc12,24.6% (inactive)
14,CN(CCSSCCN1CCOCC1)C(=O)Oc1cc2c(c3ccccc13)[C@H](CCl)CN2C(=O)c1cc2cc(OCCCN3CCC3)ccc2[nH]1,-8.71% (active)
15,Cn1cc(-c2cc(N)n3nc(-c4c[nH]c5ccc(F)cc45)cc3n2)c2cccnc21,-66.4% (active)
16,O=C(Cn1c(-c2ccccc2)nc2ccccc21)N=Nc1c(O)[nH]c2ccc(Br)cc12,11.9% (inactive)

row,SMILES,growth
1,O=C(NN1C(=O)/C(=C/C=C/c2ccc([N+](=O)[O-])o2)SC1=S)c1ccncc1,-69.6% (active)
2,CCCCCCCCCc1ccc(C(=O)Nc2cc(C)ccc2C(=O)OC)cc1,99.7% (inactive)
3,COc1ccc(N=Nc2c(N)nn3c(-c4ccc([N+](=O)[O-])cc4)ccnc23)cc1,98.4% (inactive)
4,COc1ccc2[nH]c(O)c(N=Nc3nc(-c4ccc(Cl)cc4)cs3)c2c1,2.98% (active)
5,C[C@@H](Nc1c(C#N)cnc2ccc(-c3cnc4[nH]ncc4c3)cc12)c1ccccc1,40.2% (inactive)
6,CS(=O)(=O)Nc1cccc(-n2c(COc3ccc(OC(F)(F)F)cc3)nc3ccccc32)c1,97.3% (inactive) and 108% (inactive)
7,Cc1cc(C(NC(=O)CCCCCNc2cccc3c2C(=O)N(C2CCC(=O)CC2=O)C3=O)c2cccc(N(C)C)c2)c(O)c2ncccc12 (centres undefined),23.7% (inactive)
8,COc1ccc(S(=O)(=O)Nc2ccc(-c3ccc4c(c3)NC(=O)/C4=C\c3ccc[nH]3)cc2)cc1OC,16.1% (inactive)
9,COc1ccc(-c2nc3ccccc3n2CC(=O)N=Nc2c(O)[nH]c3ccc(OC)cc23)cc1,48.6% (inactive)
10,Cc1ccc(C(C(=O)NC2CCCCC2)N(Cc2ccccc2Cl)C(=O)c2ccc(CN3CCOCC3)o2)o1 (centres undefined),105% (inactive)
11,COc1ccc(N=Nc2c(N)nn3c(-c4ccc(OC)c(OC)c4)ccnc23)cc1,95.2% (inactive)
12,Cc1ccc(Cl)cc1NC(=O)N/C(N)=N/c1nc2ccccc2s1,1.84% (active)
13,N#Cc1cc(-c2ccnc(Nc3ccc(N4CCN(C5COC5)CC4)cc3)n2)ccc1N1CCCC1,72.7% (inactive)
14,COc1ccc(-c2nc3ccc(-c4nnc(SCC(=O)Nc5ccc(/C(C)=N\O)cc5)o4)cc3[nH]2)cc1,96.2% (inactive)
15,O=C1/C(=C/c2cnc(-c3ccccc3)s2)SC(=S)N1Cc1ccc2c(c1)OCO2,102% (inactive)

# Source: PubChem BioAssay (NCI)
